# According to PubChem BioAssay (NCATS):
# Values joined by “and” are separate entries in the source; they are usually repeats but may differ in a detail not shown here. Equal values may be shown once. Inconclusive results are not listed. Unmarked numbers belong to inactive results. Active and inactive are the calls of the source.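 The calls were made as follows: active = compounds whose dose-response curve shows a full or clear partial loss of cell viability, called from curve shape rather than a numeric limit; inconclusive = weak partial curves or an effect only at the top dose; inactive = no dose-dependent loss of viability.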
# Assay: Cell Viability - Hek293 (AID 427);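 also: cells exposed to compound for 40 hours at 37 °C before reading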
# Conditions: qHTS
# Source text: NIH Chemical Genomics Center [NCGC]
# NIH Molecular Libraries Screening Centers Network [MLSCN]
# National Institutes of Environmental Health Sciences [NIEHS]
# National Toxicology Program [NTP]
# We have developed a 1536-well cell-based assay for quantitative high throughput screening (qHTS) against a number of cell lines to determine in vitro cytotoxicity of small molecules. This particular assay uses the Hek 293 cell line which is derived from human embryonic kidney cells (transformed with adenovirus).
# NCGC Assay Protocol Summary:
# The CellTiter-Glo luminescent cell viability assay (Promega) is a homogeneous method to measure the number of viable cells in culture. The end point readout of this assay is based on quantitation of intracellular ATP, an indicator of metabolic activity, using the luciferase reaction. Luciferase catalyzes the oxidation of beetle Luciferin to oxyluciferin and light in the presence of ATP. The luminescent signal is proportional to amount of ATP present.
# Using the CellTiter-Glo luminescent cell viability assay, the amount of cellular ATP was measured in the Hek293 cell line with complete culture medium following compound treatment for 40 hours. The assay was performed in opaque white Kalypsys 1536-well plates. In the screen, tamoxifen and doxorubicin were used as positive controls. Library compounds were measured for their ability to cause acute toxicity in the cell line, as reflected by a decrease in intracellular ATP levels, in a concentration-dependent manner. Data were normalized to the controls for basal activity (DMSO only) and 100% inhibition (100 uM tamoxifen). AC50 values were determined from concentration-response data modeled with the standard Hill equation.
# qHTS protocol fo CellTiter Glo Hek 293 cellular assay
# [Step] [Parameter] [Value] [Description]
# 2. Time; 5 hr; 37 °C incubation
# 4. Controls; 23 nL; Tamoxifen 0.34 uM to 100 uM & Doxorubicin 0.02 nM to 100 uM
# 5. Time; 40 hr; 37 °C incubation
# 6. Reagent; 5 uL; CellTiter Glo reagent
# 7. Time; 20 min; Room Temperature
# 8. Detection; Luminescence; Viewlux plate reader
# Keywords: cell viability, cytotoxicity, Hek293 cell line, luminescence, NTPHTS, NTPHTS_NCGC, NIEHS, EPA, DSSTox, MLSMR, MLSCN, NIH Roadmap, qHTS, NCGC
# Potency is read from the fitted curve at half-maximal effect.
row,Compound,Potency
1,COC1=CC(=O)O[C@@H](/C=C/c2ccccc2)C1,> 92 µM
2,[O]=[Cr](=[O])([OH])[O][Cr](=[O])(=[O])[OH],30.9 µM (active) and 31.8 µM (active) and 19.2 µM (active)
3,O=[N+]([O-])c1ccccc1,> 92 µM
4,NNC(N)=O,> 92 µM
5,[O]=[Cd],> 92 µM
6,CC(C)(C)c1cc(O)ccc1O,> 92 µM
7,CCCCCl,> 92 µM
8,C=CCN=C=S,> 92 µM
9,ClC(Cl)(Cl)Cl,> 92 µM
10,ClC=C(Cl)Cl,> 92 µM
11,O=CC=O,> 92 µM
12,Oc1cc(Cl)c(Cl)cc1Cl,> 92 µM
13,O=C(O)C(Cl)(Cl)Cl,> 92 µM
14,O=C1CCO1,> 92 µM
15,Clc1ccccc1Cl,> 92 µM
16,[Cl-].[Cl-].[Hg+2],19.4 µM (active)
17,O=Cc1ccco1,> 92 µM
18,CCCCCCCCOC(=O)c1ccccc1C(=O)OCCCCCCCC,> 92 µM
19,CCOC(=O)c1ccccc1C(=O)OCC,> 92 µM
20,ClCC1CO1 (stereo unspecified),> 92 µM
21,O=C1C2CC=CCC2C(=O)N1SC(Cl)(Cl)Cl (stereo unspecified),26.5 µM (active) and 26.9 µM (active)
22,O=C1C=CC(=O)C=C1,> 92 µM
23,S=C=S,> 92 µM
24,COc1ccc2c(c1OC)C(=O)OC2C1c2cc3c(cc2CCN1C)OCO3 (stereo unspecified),> 92 µM
25,C[C@H]1CC[C@@H]2[C@@H](C)[C@H]3[C@H](C[C@H]4[C@@H]5CC=C6CC(O[C@@H]7O[C@H](CO)[C@H](O)[C@H](O[C@@H]8O[C@H](CO)[C@@H](O)[C@H](O)[C@H]8O)[C@H]7O[C@H]7O[C@@H](C)[C@H](O)[C@@H](O)[C@H]7O)CC[C@]6(C)[C@H]5CC[C@]34C)N2C1 (stereo partly specified),39.3 µM (active)
26,CC(C)CCON=O,> 92 µM
